High-throughput results deposited in PubChem by National Center for Advancing Translational Sciences (NCATS).
This is one part of a sample in which hits are shown more often than they occur.
Shiga toxin inh – blocks Shiga toxin action in Vero cells; hit rate 9.2% among 290,000; Vero cells, Shiga toxin protein synthesis inhibition reporter; inhibition, % at 38.7 µM; in the data active = inhibition mostly above about 28%, no sharp cut-off; inactive = mostly below about 43%
LmPK inh – inhibitors of Leishmania mexicana pyruvate kinase. purified LmPK, Kinase-Glo ATP luminescence, 1 h. hit rate 0.37% among 290,000. Potency, µM (doses to about 57.5 µM), usual class: inhibitors. Q27686
Target sequence (Q27686 whole entry, looked up): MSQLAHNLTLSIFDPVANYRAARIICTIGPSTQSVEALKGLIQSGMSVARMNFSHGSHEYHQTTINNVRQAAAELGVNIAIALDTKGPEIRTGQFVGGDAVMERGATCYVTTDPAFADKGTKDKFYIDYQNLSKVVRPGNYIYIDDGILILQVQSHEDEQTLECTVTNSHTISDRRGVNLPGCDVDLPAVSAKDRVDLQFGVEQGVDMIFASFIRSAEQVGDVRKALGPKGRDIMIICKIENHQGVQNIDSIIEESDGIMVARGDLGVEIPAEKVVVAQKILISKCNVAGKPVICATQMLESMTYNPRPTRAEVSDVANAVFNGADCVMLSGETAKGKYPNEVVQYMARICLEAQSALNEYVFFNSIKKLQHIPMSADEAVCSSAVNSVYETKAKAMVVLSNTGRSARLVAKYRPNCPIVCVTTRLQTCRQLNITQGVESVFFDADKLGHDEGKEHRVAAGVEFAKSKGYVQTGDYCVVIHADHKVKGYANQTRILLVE
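Purified LmPK (0.1 nM) with 0.5 mM PEP and 0.1 mM ADP in imidazole buffer pH 7.2 with MgCl2/KCl, 1 h at room temperature. ATP formed was read by luciferase luminescence and normalized to no-enzyme and uninhibited controls.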
CHX counter – counter-screen for Shiga toxin inhibitors: cycloheximide protein synthesis inhibition | cell reporter, cycloheximide protein synthesis inhibition counterscreen | max response, % | hit rate 12% among 300,000; in the data active = max response mostly above about 13%, no sharp cut-off; inactive = mostly below about 14%; note: read at 38.3 µM for the half of the compounds with a filed dose
Sm TGR block – S. mansoni TGR enzyme inhibition. Q962Y6. purified TGR, DTNB reduction, TNB absorbance 405 nm. Potency, µM (series often up to 114 µM), usual class: inhibitors. hit rate 3% among 360,000. AID 485364; note: nearly all actives have a fitted effect of over 60% in size
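First, TGR (20 nM dispensed) and NADPH were mixed with compound. Second, a 15 min room-temperature incubation followed. Third, further NADPH and then DTNB were added to start the reaction. Finally, TNB absorbance was monitored kinetically.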
TbPYK inhibitor – T. brucei pyruvate kinase inhibition; Q57TT1; TbPYK enzyme, Kinase-Glo Plus ATP luminescence, 45 min; Potency, µM (top dose mostly 76.8 µM), actives largely listed as inhibitors; hit rate 0.12% among 410,000; AID 624173; note: nearly all actives have a fitted effect of over 50% in size
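Luminescence from Kinase-Glo Plus, added after a 45-minute room-temperature reaction, served as the end-point read-out. The enzyme and substrate were preincubated with compound before ADP (130 uM final) initiated turnover. Concentration-effect curves came from normalized qHTS data.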
Giardia FBPA inh – Giardia lamblia aldolase inhibition; hit rate 0.71% among 290,000; A8B2U2; purified Giardia FBPA; Potency, µM (highest dose often 59.6 µM), actives largely listed as inhibitors; note: nearly all actives have a fitted effect of over 55% in size
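Giardia FBPA (40 nM reagent) was preincubated 10 min at RT with compound (up to 57.5 uM final), then substrate plus GAPDH/TPI/NAD/arsenate coupling system with diaphorase/resazurin was added; resorufin fluorescence (525/598 nm) was read after 20 min.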
Large screens that a line does not name were inactive; ! = not active in a repeat. Unless noted, calls come from the whole dose curve; as a rule, active = well fitted curve in the direction sought with a large enough effect; inconclusive = small, poorly fitted or top-dose-only effect, or another doubt; inactive = no such curve, though single readings can be large; an effect the other way counts as inactive or inconclusive.

O=C(Nc1ccc2c(c1)COC2=O)c1ccc(Cl)c(Cl)c1	Shiga toxin inh 71, CHX counter 34 (no result: Giardia FBPA inh)
COc1ccccc1N1CCN(C(=O)C(CCSC)NS(=O)(=O)c2ccc3c(c2)oc(=O)n3C)CC1 (stereo not drawn)	none (no result: Shiga toxin inh, LmPK inh, CHX counter, Giardia FBPA inh)
CCCCn1c(=O)c(CCC(=O)O)nc2ccccc21	none
O=C(Cc1ccccc1)N/N=C/c1ccccc1Cl	CHX counter 41
C/C(CC(=O)Nc1ccc(OCc2ccccc2)cc1)=N\NC(=O)C(=O)Nc1ccccc1C	Shiga toxin inh 65.1, CHX counter 26.3
COCCNc1cc(-c2ccccc2C)ncn1	none (no result: Shiga toxin inh, LmPK inh, CHX counter, Sm TGR block, TbPYK inhibitor)
COc1ccc(C(=O)NC(=S)Nc2ccc(N3CCCC3)cc2)cc1	CHX counter 16
CC(C)C[C@H](N)c1nnc(SCc2ccc(Cl)cc2Cl)o1	none (no result: Shiga toxin inh, LmPK inh, CHX counter, Giardia FBPA inh)
C/C(=N\NC(=O)c1ccccc1C)c1cccnc1	Shiga toxin inh 106, CHX counter 31
Cc1onc(-c2c(F)cccc2Cl)c1C(=O)NCc1ccccc1	none
CN(C)c1ccc(NC(=O)CSc2nc(N)c(C(=O)Nc3ccc(N(C)C)cc3)s2)cc1	CHX counter 30.7
CC(=O)Nc1ccc(OCCOc2ccc(NC(C)=O)cc2)cc1	none
COc1cc2cc3c(N)c(C(=O)NCc4ccco4)sc3nc2cc1OC	Shiga toxin inh 54, CHX counter 16, Sm TGR block inconclusive
Cn1cc(C2CC(c3ccccc3)=NN2C(=O)c2ccccc2)c2ccccc21 (stereo not drawn)	CHX counter 22
O=C(NCc1nc2ccccc2[nH]1)c1ccc(Cl)c(S(=O)(=O)N2CCCC2)c1	CHX counter 14
Cc1oc(-c2ccc(Cl)cc2)nc1CS(=O)CC(=O)NC1CCCC1 (stereo not drawn)	Sm TGR block 8.91µM (no result: Giardia FBPA inh)
CCCCOC(=O)Nc1ccc(N(C)C)cc1	Shiga toxin inh 116, CHX counter 80
Cc1ccc(NC(=O)CCNC(=O)c2ccc(Cl)cc2)nc1	Shiga toxin inh 73.6, CHX counter 40.9
Nc1nnc(N)c2ccccc12	none
CCOC(=O)C(=CNNc1c(C)csc1C(=O)OC)C(=O)OCC	Sm TGR block 56.2µM
Cc1ccccc1-n1c(C)cc(/C=C2/C(=N)N3C(c4ccccc4)=CSC3=NC2=O)c1C	none
Cc1ccc(NC(=S)N2CCCC(O)C2)cc1 (stereo not drawn)	Shiga toxin inh 69.4, CHX counter 20.3
CC(c1ccccc1)n1c(-c2ccccc2F)n[nH]c1=S (stereo not drawn)	LmPK inh inconclusive, TbPYK inhibitor inconclusive
O=C(NNC(=O)C1C2CCCCC21)c1coc(=O)c(Br)c1 (stereo not drawn)	Shiga toxin inh 57.0, CHX counter 51.5, Sm TGR block inconclusive
CCOC(=O)N1CCN(C(=O)CSc2nnc(-c3cccs3)o2)CC1	none
CC(C)(C)OC(=O)NCC12C=CC(O1)C1C(=O)N(Cc3ccccc3)C(=O)C12 (stereo not drawn)	Sm TGR block 8.91µM
N#C[C@H]1C[C@H]2C[C@@H]2N1C(=O)[C@@H](N)C12CC3CC(CC(O)(C3)C1)C2	none (no result: Shiga toxin inh, LmPK inh, CHX counter, Sm TGR block, Giardia FBPA inh)
CCOc1ccccc1NC(=O)c1c(NCc2ccc(OC)c(OC)c2OC)sc2c1CCC(C)C2 (stereo not drawn)	none (no result: Shiga toxin inh, LmPK inh, CHX counter, Giardia FBPA inh)
O=C(Nc1ccccc1N1CCCC1)c1cc(S(=O)(=O)N2CCOCC2)ccc1Cl	none (no result: Shiga toxin inh, LmPK inh, CHX counter, Giardia FBPA inh)
COc1ccc(C2Nc3ccccc3C(=O)N2Cc2ccco2)cc1CN1C(=O)c2ccccc2C1=O (stereo not drawn)	Shiga toxin inh 43!, Sm TGR block inconclusive
Cc1cc(C)cc(OCC(=O)Nc2nc(-c3ccccn3)cs2)c1	none (no result: Shiga toxin inh, LmPK inh, CHX counter, Giardia FBPA inh)
C/C(=N\Nc1nc2ccccc2[nH]1)c1ccccn1	Shiga toxin inh 106.6, CHX counter 28.3 (no result: TbPYK inhibitor)
CCOC(=O)c1c(NC(=O)CSc2nc3cc(Cl)ccc3c(=O)n2Cc2ccco2)sc(C(=O)N(C)C)c1C	none
CCCCc1nn2c(=O)cc(COC(=O)c3ccccc3NC(=O)c3cccs3)nc2s1	none (no result: Shiga toxin inh, LmPK inh, CHX counter, Giardia FBPA inh)
COc1cccc(CNn2cnnc2)c1O	none
